Screening data deposited in PubChem BioAssay by several laboratories.
Sampled rows, rich in hits. Any-hit rate of the full collection: about 4.1%.
KLF5 inhibitor – suppresses KLF5 promoter-driven expression | DLD-1 KLF5 promoter-luciferase reporter, luminescence | inhibition, % at 5 µM | hit rate 0.23% among 290,000 | AID 1700;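 active means inhibition above a per-plate limit of that plate's mean compound inhibition plus 3 SD, cut at about 60% in these data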;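 further: 0% = DMSO wells and 100% = LY294002 at 200 µM; higher means less KLF5 promoter-driven luciferase light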
Jurkat NFkB inh – inhibitors of the PMA/ionomycin-induced NF-kB reporter in Jurkat cells. PMA/ionomycin-induced NF-kB luciferase reporter, luminescence. inhibition, % at 4 µM. hit rate 0.53% among 330,000. AID 435003; in the data active means inhibition above about 50%
aSyn UTR inh – MLPCN primary screen, SNCA 5' untranslated region | AID 1813 | alpha-synuclein 5'UTR reporter, inhibitor activity | hit rate 0.82% among 300,000 | inhibition, % (tested at 7.5 µM); in the data active means inhibition above about 60%; inconclusive means no clear call, values can overlap the other calls;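 further: H4 neuroglioblastoma cells stably carrying SNCA 5'UTR luciferase fusion; 0% = DMSO wells and 100% = positive control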
697 NFkB inh – inhibitors of the PMA/ionomycin-induced NF-kB reporter in 697 B cells. 697 B-cell NF-kB luciferase reporter, 16 h. inhibition, % at 4 µM. hit rate 0.33% among 330,000. AID 435022; in the data active means inhibition above about 35%
Gli-Sufu block – blocks Gli-Sufu signaling in a luciferase reporter | Sufu-KO-LIGHT fibroblasts, Gli luciferase reporter luminescence | AID 588413 | hit rate 0.74% among 340,000 | inhibition, % at 5 µM;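 active means inhibition above about 55%, limit read from the data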;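 further: 0% = DMSO-treated cells and 100% = wells with medium but no cells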
Mdm2 MdmX PPI – disrupts the human Mdm2-MdmX interaction; O15151+Q00987; SaOS-2 split-luciferase Mdm2/MdmX complementation, luminescence; inhibition, % at 8 µM; hit rate 3% among 330,000; AID 485346;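 active means inhibition of at least 50% at 8 µM in the primary screen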
Target sequence (O15151 whole entry, looked up): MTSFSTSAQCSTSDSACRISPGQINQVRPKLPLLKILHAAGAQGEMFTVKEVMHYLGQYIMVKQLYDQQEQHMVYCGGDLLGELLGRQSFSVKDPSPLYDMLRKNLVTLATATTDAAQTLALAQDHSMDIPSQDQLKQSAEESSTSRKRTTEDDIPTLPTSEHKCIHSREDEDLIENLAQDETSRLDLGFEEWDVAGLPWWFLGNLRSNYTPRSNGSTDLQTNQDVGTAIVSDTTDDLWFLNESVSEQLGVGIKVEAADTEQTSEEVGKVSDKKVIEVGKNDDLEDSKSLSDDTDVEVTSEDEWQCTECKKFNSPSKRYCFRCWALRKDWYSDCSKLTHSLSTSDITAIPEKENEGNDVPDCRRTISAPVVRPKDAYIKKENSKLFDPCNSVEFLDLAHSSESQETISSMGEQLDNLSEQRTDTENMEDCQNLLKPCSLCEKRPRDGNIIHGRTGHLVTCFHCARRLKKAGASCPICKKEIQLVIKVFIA
Target sequence (Q00987 whole entry, looked up): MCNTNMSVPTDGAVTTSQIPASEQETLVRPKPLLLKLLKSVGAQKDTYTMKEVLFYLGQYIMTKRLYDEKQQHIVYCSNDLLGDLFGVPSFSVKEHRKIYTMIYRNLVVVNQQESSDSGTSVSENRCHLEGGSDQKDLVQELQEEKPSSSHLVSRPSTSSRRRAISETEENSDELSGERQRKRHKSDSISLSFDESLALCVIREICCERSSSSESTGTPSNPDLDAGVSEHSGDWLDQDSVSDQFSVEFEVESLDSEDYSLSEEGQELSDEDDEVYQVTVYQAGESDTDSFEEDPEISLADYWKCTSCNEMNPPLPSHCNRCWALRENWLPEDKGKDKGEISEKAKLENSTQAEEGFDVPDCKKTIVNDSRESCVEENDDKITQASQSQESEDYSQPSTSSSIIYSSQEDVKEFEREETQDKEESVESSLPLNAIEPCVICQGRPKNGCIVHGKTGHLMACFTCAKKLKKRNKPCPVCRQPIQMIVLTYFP
Mdm2 MdmX conf – confirmation of human Mdm2/MdmX interaction inhibitors | shares compounds with Mdm2 MdmX PPI | Mdm2-MdmX binding, luminescent assay | hit rate 55% among 10,000 | AID 489028 | inhibition, % at 8 µM; in the data active means inhibition above about 40%
FLuc counter – counter-screen for Mdm2/MdmX inhibitors: full-length luciferase | shares compounds with Mdm2 MdmX PPI | SaOS-2 full-length luciferase counterscreen, luminescence | inhibition, % at 8 µM | hit rate 77% among 6,200 | AID 504607;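 active means mean inhibition at 8 µM reaching about 37%, which flags the compound as non-specific, limit read from the data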;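 further: p53-null SaOS-2 cells with luciferase driven by a doxycycline-inducible promoter; compound on cells about two nights before reading with doxycycline added after day one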
Numbers without * were called inactive; ? = inconclusive; nt = no result shown.

SMILES	KLF5 inhibitor	Jurkat NFkB inh	aSyn UTR inh	697 NFkB inh	Gli-Sufu block	Mdm2 MdmX PPI	Mdm2 MdmX conf	others
COc1cc(OC)cc(C(=O)Nc2nnc(SCC(=O)NCc3ccco3)s2)c1	-41.0	-9.2	-48.8	-26.9	-1.6	10.4	nt
Clc1ccc(-n2nnnc2Sc2ncnc3sccc23)cc1	-0.2	18.0	29.7	-55.4	2.5	90.2*	74.0*	FLuc counter=43.5*
O=C(Nc1ccc2c(c1)C(=O)N(c1ccccc1)C2=O)c1cccs1	-0.1	-4.5	-7.0	-5.8	-20.3	50.3*	10.8
CSC1=NC(C)(C)C=C(/C=C/c2ccc(Cl)cc2)N1	0.9	1.7	-95.9	1.5	9.3	53.7*	9.8
O=S(=O)(CS(=O)(=O)c1ccccc1)c1ccccc1	nt	nt	nt	nt	1.8	nt	nt
COC(=O)c1c(N2C(=O)CC(Sc3ncccc3C(=O)O)C2=O)sc(C)c1C (centres undefined)	-18.3	-0.3	5.1	12.1	-0.2	-18.4	nt
O=C(COc1ccc([N+](=O)[O-])cc1)Nc1cc(C(=O)O)cc(C(=O)O)c1	-6.0	-0.3	-16.2	7.5	3.2	6.2	nt
COc1ccc(OC)c(-c2nnc3n2N=C(c2ccc(OC(F)F)c(OCC4CC4)c2)CS3)c1	nt	47.2	nt	-35.9	5.9	56.8*	55.2*	FLuc counter=46.0*
Cc1ccc(-c2nnc(N3CCN(C(=O)c4cccs4)CC3)c3ccccc23)cc1	9.4	11.2	47.3	0.1	6.3	55.0*	12.8
Cc1c(/C=N/Nc2nc3ccccc3[nH]2)c2ccccc2n1C	-60.0	-15.2	-60.9	-70.6	-0.5	92.7*	48.0*	FLuc counter=71.1*
COC(=O)/C(=C\Nc1ccc(Cl)c2ccccc12)c1ncc(C(F)(F)F)cc1Cl	0.2	9.6	-27.1	5.3	3.4	58.8*	4.0
O=C(CN(Cc1cccs1)C(=O)CCC(=O)Nc1ccccn1)NCc1ccccc1	-33.4	-19.2	4.6	5.3	-7.3	9.2	nt
O=C(Nc1nnc(C2CC2)o1)c1ccc(S(=O)(=O)N2CCCc3ccccc32)cc1	nt	-0.5	63.1*	-31.7	-2.3	50.2*	43.8*	FLuc counter=70.7*
COc1cc(-c2c(NC(=O)c3ccco3)oc3ccccc3c2=O)cc(OC)c1OC	-19.6	-19.5	3.4	7.9	-9.6	20.8	nt
Cc1ccc(C(=O)NC(=O)CSc2ncccc2C(=O)O)cc1	-5.1	-9.7	2.4	8.0	3.1	-36.7	nt
Cc1cccc(NC(=O)COc2ccc3c(c2)CCC3)n1	nt	-42.4	nt	-3.2	-3.8	-10.1	nt
Cc1ccc(Oc2nc(-c3cccnc3)nc3ccccc23)c([N+](=O)[O-])n1	-18.2	6.2	-14.9	-1.7	6.1	-5.9	nt
COC(=O)c1ccc(C(=S)NCC2(N(C)C)CCCCC2)cc1	-19.9	-1.3	9.0	-5.3	13.2	18.9	nt
O=C(N/N=C/c1c(-c2ccccc2)[nH]c2ccccc12)c1cccnc1	13.3	-13.3	-33.9	1.1	-32.8	52.2*	53.0*	FLuc counter=68.5*
CCC(C)CCN1C(N(C)C)=NC[C@@H]1Cc1ccccc1 (some centres undefined)	nt	-7.8	nt	-5.5	12.1	-26.1	nt
COc1ccc(CNC(=O)Cc2nn(C)c(=O)c3ccccc23)cc1	-2.2	19.9	nt	-18.9	50.0	25.4	nt
Oc1c(CN2CCCCC2)cc(COCc2ccccc2)c2cccnc12	47.6	7.9	91.5*	-32.9	92.3*	51.7*	49.0*	FLuc counter=43.8*
Cc1cccc(-n2ncc3c2CCCC3NC(=O)Cn2cccn2)c1C (centres undefined)	3.6	-3.3	-10.7	4.7	0.2	-7.2	nt
CCCn1nc([N+](=O)[O-])c(C(C#N)c2nc3ccccc3s2)c(Cl)c1=O (centres undefined)	-12.3	-8.7	-52.8	1.3	4.1	80.3*	73.8*	FLuc counter=56.8*
O=C(Nc1ccc2c(c1)C(=O)NC2=O)c1ccc(Cl)s1	-24.5	1.8	-5.2	2.1	4.2	6.8	nt
SMILES	KLF5 inhibitor	Jurkat NFkB inh	aSyn UTR inh	697 NFkB inh	Gli-Sufu block	Mdm2 MdmX PPI	Mdm2 MdmX conf	others
CCOc1ccc(NC(=O)CSc2nccn(-c3ccc4c(c3)OCCO4)c2=O)cc1	nt	15.1	-6.7	20.1	-2.4	2.8	nt
O=C(O)c1cncc(C#CCC2CCCCC2)c1	-82.8	-22.9	-59.5	-58.1	-16.2	2.0	nt
O=C(CSc1nnc(CNC(=O)c2cccs2)o1)Nc1ccc(F)cc1F	-30.0	7.4	19.2	4.5	-5.3	-0.3	nt
COc1cccc(-c2ncc3ccccc3c2COC(=O)c2ccc(F)cc2)c1	nt	-10.3	nt	-1.0	5.5	26.5	nt
Oc1c(CN2CCN(c3ccccn3)CC2)cc(Cl)c2cccnc12	2.5	34.3	92.4*	-58.2	70.6*	71.7*	71.1*	FLuc counter=28.0
Oc1ccc(Cl)cc1-c1cc(-c2cccc(Br)c2)n[nH]1	1.5	9.2	-37.0	-16.7	16.3	61.5*	32.8
O=C(CSc1ncn[nH]1)Nc1ncc(C(F)(F)F)cc1Cl	5.6	-10.6	0.2	8.6	-0.6	-21.1	nt
COc1ccc(-c2nnc(NC(=O)c3ccc(S(=O)(=O)N4CCCc5ccccc54)cc3)o2)cc1	20.7	16.9	69.0*	-57.7	11.1	61.8*	59.0*	FLuc counter=46.4*
CCn1cc(/C=C2\SC(=O)N(CC(=O)Nc3ccc4c(c3)OCO4)C2=O)c2ccccc21	-12.2	14.3	nt	17.2	-10.9	67.9*	46.9*	FLuc counter=90.7*
CCCc1cc(-c2[nH]ncc2-c2ccc(C(=O)OCC)o2)c(O)cc1O	-24.3	-0.3	-19.4	-7.6	2.4	56.2*	18.5
CCCCNC(=O)c1cn(C)c2ccc(S(=O)(=O)N3CC(C)CC(C)C3)cc2c1=O (centres undefined)	2.2	25.7	-14.7	-0.1	-24.6	25.8	nt
COc1cc(C(=O)NNC(=S)NC(=O)c2ccccc2C)cc(OC)c1OC	11.1	-5.3	-3.2	10.1	-8.1	23.0	nt
CC1(C)C=Cc2c(ccc3c2OC[C@H](c2ccc(O)cc2O)C3)O1	nt	-55.0	nt	-52.4	-39.2	-46.9	nt
Cc1cc(-c2ccc(N=Nc3c(S(=O)(=O)O)cc4cc(S(=O)(=O)O)cc(N)c4c3O)c(C)c2)ccc1N=Nc1c(S(=O)(=O)O)cc2cc(S(=O)(=O)O)cc(N)c2c1O	nt	10.3	nt	28.3	nt	62.4*	56.6*	FLuc counter=47.8*
CCn1nc(C)c(CN2CCC(C(=O)Nc3cccc(-c4cccc(Cl)c4)c3)CC2)c1C	-47.1	-1.9	-16.8	-13.1	-2.8	80.4*	40.4*	FLuc counter=62.0*
Cc1ccc(-n2c(C)cc(/C=C3\SC(=O)NC3=O)c2C)cc1	-190.2	-84.3	-174.5	-183.4	-85.7	-192.5	nt
COc1ccc(NC(=O)COc2ccc3c(C)cc(=O)oc3c2)cc1S(=O)(=O)N1CCCCC1	nt	33.4	4.5	-44.6	26.4	16.4	nt
COc1ccc2oc(=O)c(C(=O)N3CCN(C(=O)c4ccco4)CC3)cc2c1	-27.4	-6.0	-6.3	-3.7	-4.5	0.8	nt
COc1cc(C(=O)Oc2ccccc2/C=N/NC(=O)c2ccc(Cl)cc2Cl)cc(OC)c1OC	-95.4	-1.9	-25.2	-68.0	7.5	55.8*	23.4
